Data: PubChem BioAssay (NCI)
About 79,000 compounds went through this panel and 15% of them were active in at least one assay; those are over-represented in the sample as a whole. A number with no mark means an inactive call. Active and inactive are the calls of the source. Cut-off read from the data, not from the text of the source: active = growth inhibition above about 70%; inactive = the rest.

Key:
[1] = NCI Yeast Anticancer Drug Screen. Data for the rad50 strain (AID 155);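 note: 0% = growth of vehicle-only cultures of the same strain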; details: S. cerevisiae rad50 strain growth inhibition; at 50.0 µM; stronger effect = higher value
Procedure, shortened: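 Growth of the mutant yeast was measured after compound exposure and referenced to vehicle-treated cultures.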

[2] = NCI Yeast Anticancer Drug Screen. Data for the mec2-1 strain (AID 157); details: S. cerevisiae mec2-1 strain, at 50.0 µM, stronger effect = higher value
Procedure, shortened: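 Vehicle-treated cultures served as reference for growth inhibition of compound-exposed mec2-1 yeast.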

[3] = NCI Yeast Anticancer Drug Screen. Data for the sgs1 mgt1 strain (AID 161);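 note: 0% = growth of cultures given vehicle only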; details: S. cerevisiae sgs1 mgt1 strain, at 50.0 µM, stronger effect = higher value
Procedure, shortened: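 Inhibition of yeast growth, normalised to vehicle-treated controls, is reported for a strain bearing genetic alterations in DNA damage repair.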

[4] = NCI Yeast Anticancer Drug Screen. Data for the cln2 rad14 strain (AID 165);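 note: 0% = growth equal to vehicle treated cultures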; details: S. cerevisiae cln2 rad14 strain, at 50.0 µM, stronger effect = higher value
Procedure, shortened: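 Each compound was tested on cln2 rad14 yeast. Inhibition of growth was calculated against vehicle-exposed controls.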

[5] = NCI Yeast Anticancer Drug Screen. Data for the bub3 strain (AID 167); details: S. cerevisiae bub3 mutant strain, at 50.0 µM, stronger effect = higher value
Procedure, shortened: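 Whole-cell yeast assay. The mutant strain was incubated with compounds, and growth inhibition was determined by comparison with vehicle-treated cells.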

[6] = NCI Yeast Anticancer Drug Screen. Data for the mlh1 rad18 strain (AID 175); details: S. cerevisiae mlh1 rad18 strain growth inhibition; at 50.0 µM; stronger effect = higher value
Procedure, shortened: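 Vehicle-treated cultures served as the reference for growth inhibition in a yeast strain carrying DNA damage repair alterations exposed to each compound.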

Compound | growth inhibition [1] | growth inhibition [2] [%] | growth inhibition [3] | growth inhibition [4] | growth inhibition [5] [%] | growth inhibition [6]
COc1cc(C2C3=C(N=C4SC(C(C)=O)=C(C)N42)c2ccccc2CC3)cc(OC)c1OC (stereo unspecified) | -30.4% | -48.6 | -22.2% | 3.2% | -35.7 | -17.8%
c1ccc2c(c1)CNNC2 | 11.3% | -4.4 | -5.55% | 11.3% | 15.8 | -8.1%
O=C(CNC(=O)C(CSC(c1ccccc1)(c1ccccc1)c1ccccc1)NC(=O)OCc1ccccc1)OCc1ccccc1[N+](=O)[O-] (stereo unspecified) | 4.9% | 8.85 | -4.15% | -7.95% | -7.05 | 20.1%
O=C(OCC1OC(Br)CC(OC(=O)c2ccc([N+](=O)[O-])cc2)C1OC(=O)c1ccc([N+](=O)[O-])cc1)c1ccc([N+](=O)[O-])cc1 (stereo unspecified) | 6.9% | 9.95 | 18.1% | -22.4% | -8.95 | 35.5%
CCCCCCC(O)C/C=C\CCCCCCCCO (stereo unspecified) | 11.9% | -20.9 | 13.3% | -27.6% | 27.1 | 18.4%
O=C1OC(=C(Cl)Cl)C2C3c4ccccc4C(c4ccccc43)C12 (stereo unspecified) | 21.9% | 21.6 | -1.5% | 8.75% | 2.7 | 18.2%
COC(=O)C(Cc1[nH]c(N=Nc2ccc(Br)cc2)nc1N=Nc1ccc(Br)cc1)NC(C)=O (stereo unspecified) | 43% | -1 | 27.1% | -11.1% | -3.55 | -5.25%
Oc1ccc2c(c1)CCC2 | 25% | -1.95 | -1.3% | 8% | -10.8 | -19.6%
C=CCn1c(=S)sc2c(C(=O)OCC)c3c(C)cc(C)cn3c2c1=O | -18.1% | -56.5 | -60% | -5% | -34.7 | -37.9%
CCCCC(CC)CCC(O)C(O)C(C)C (stereo unspecified) (tested in a mixture with another compound) | -3.85% | 3.2 | -7.8% | -14.3% | -8.95 | -14.8%
CC1=N/C(=C/c2ccc3c(c2)OCO3)C(=O)O1 | 5.05% | 6.1 | 6.05% | -24.9% | -4.6 | 14%
COc1cc2c(cc1OC)C(=O)CC2 | -12.7% | -10.9 | -19.7% | -5.25% | -4.2 | 0.15%
O=c1c(N2CCOCC2)c(N2CCOCC2)c1=O | -21.6% | -22.9 | 0.25% | 15.4% | -24.4 | -1.1%
CCCCNC(=O)c1ccc([N+](=O)[O-])cc1 | 29.3% | 12 | 13.4% | 17.6% | -16.8 | -9.05%
O=C(CNc1ccccn1)Nn1cnc2ccc(S(=O)(=O)Nc3ccccn3)cc2c1=O | 32.2% | 28 | 39.4% | -1.1% | 25.6 | 22.6%
O=C1c2ccccc2NC(c2cc(Cl)cc(Cl)c2O)N1CCc1ccccn1 (stereo unspecified) | 8.05% | -21.9 | -14.4% | 14.7% | -25.1 | -11.9%
CC(=O)OC[C@]1(O)CC[C@@]23CC1C[C@@H]2CCC1C(C)(C)CCC[C@@]13C (stereo partly specified) | 81.5% (active) | 41.6 | 64.8% | 71.6% (active) | 67.7 | 64.4%
C/C(=N/N)c1sc(-c2nc(C)c(/C(C)=N\N)s2)nc1C | 32.9% | -31.1 | -26.9% | -16% | -18.1 | -11.3%
Cc1c2c(cc3c1[nH]c1ccccc13)C(=O)c1ccccc1C2=O | 75.5% (active) | 68.5 | 75.8% (active) | 75.3% (active) | 68.1 | 83.3% (active)
CCOC(=O)c1ccc(NC(=O)c2cnccn2)cc1 | -6.5% | 0.3 | -17.7% | -15.4% | -20.4 | -2%
COC(=O)C(=O)C1CCc2c(C(=O)OC)nc3[nH]n(-c4ccccc4)c(=O)c3c21 (stereo unspecified) | 12.1% | -14.3 | 4.2% | -30.2% | 25.1 | 0.25%

Compound | growth inhibition [1] | growth inhibition [2] [%] | growth inhibition [3] | growth inhibition [4] | growth inhibition [5] [%] | growth inhibition [6]
CN(C)N=Nc1ccc(Cl)cc1 | -5.15% | 21.9 | 16.6% | -56.6% | 35 | 8.3%
C/C(=C\c1ccccc1)C(O)S(=O)(=O)O (stereo unspecified) | 4.5% | -0.35 | -2.9% | 11.9% | -12.1 | -4.55%
CCN(CC)CCC1(C#N)Cc2ccccc2N(CC)c2ccccc21 (stereo unspecified) | 41.8% | 5.05 | 9.45% | 15.6% | 7.3 | -19.6%
O=C(O)c1ccccc1SC(Sc1ccccc1C(=O)O)c1cccs1 | 12.4% | -9.65 | 3.75% | -4.55% | 6.25 | 4%
CNS(=O)(=O)c1ccccc1C(=N)c1ccccc1 | -0.3% | -8.25 | -27.6% | -4.95% | -45.9 | -31.4%
C/C(=N\NC(=O)C1CCCO1)c1cccc2ccccc12 (stereo unspecified) | 3.1% | 11.5 | 5.55% | 17% | 3.9 | 3.55%
COc1ccc2c(Cl)ccnc2c1OC | 15.3% | 6.1 | 10.9% | -15% | 23.4 | 21.8%
CC(=O)C1C[C@]2(O)[C@@]3(C)CO[C@]2(C)CC1(O)C3 (stereo partly specified) | 3.45% | 11.4 | 17.9% | 7.2% | 20.2 | 12.9%
Nc1cc(S(=O)(=O)O)ccc1O | -1% | -16.1 | -21.9% | -41.9% | 3.05 | -33.5%
CC(NC(=O)C(NC(=O)c1ccc[n+](Cc2ccccc2)c1)C(C)C)C(N)=O (stereo unspecified) | 0.45% | 8.05 | -2.6% | -6.2% | -1.95 | 23.4%
COc1ccc(CCN2C(=O)c3cccc4c(Br)ccc(c34)C2=O)cc1 | 23.8% | 1.3 | 18.6% | 14.5% | 44.6 | 35.9%
Nc1ccc2cc(S(=O)(=O)O)cc(S(=O)(=O)O)c2c1 | 39.3% | -5.2 | 6.6% | -18.9% | -0.15 | 31.8%
O=C(O)c1ccc(N=NC2Sc3nc4ccccc4n3C2=O)cc1 (stereo unspecified) | 16.7% | -13.8 | 15.7% | -8.9% | 11.2 | 44.2%
CC(=O)OC1C(=C(Br)Br)C(COC(=O)c2ccccc2)OC1n1cnc2c(NC(=O)c3ccccc3)ncnc21 (stereo unspecified) | 8.3% | 8.8 | 10.4% | 0.1% | 16.9 | 25.9%
CC1CC(C)SC(C)S1 (stereo unspecified) | -30.6% | -7.95 | -10.1% | -87.4% | -2.7 | -14.8%
CC(C)(C)OC(=O)NC(Cc1ccc(OC(C)(C)C)cc1)C(=O)N[C@H]1CC[C@H](C(=O)O)C1 (stereo partly specified) | -6.6% | -1.25 | -8% | -7.85% | 11.2 | 10%
C=CCNC(=S)Nc1ccc(OC(=O)NC2CCCCC2)cc1 | 6.4% | 23.6 | 15.1% | -7.85% | -2.4 | 31.9%
O=C(O)/C=C/c1ccccc1Cl | -9.7% | 10.1 | -1.3% | -25.8% | 0.8 | -9.9%
N#CC(N)=NC1CCC(C2CCC(O)CC2)CC1 (stereo unspecified) | 6.65% | 2.4 | -6.25% | -1.3% | 16.1 | 10.7%
CC(C(O)C(F)(F)F)[N+](=O)[O-] (stereo unspecified) | -1.7% | -4.5 | 8.65% | -5.2% | -2.05 | 17.2%
